The nature of test [1]: E. coli DRC41 culture turbidity changes, primary screen, E. coli filamentation inducer project, strain DRC41, OD650, 48 h (AID 1152).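 Note: E. coli MC1000 strain DRC41 lacking acrAB efflux pump and sulA.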 The following applies: E. coli DRC41 (acrAB sulA), higher = more signal, called active from +8 up or from −8 down.
Test [2] is described as follows: small-molecule binders of probe aLefty1, primary screen, biochemical, small-molecule microarray, 635/667 nm fluorescence (AID 1153).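 Note: score merges spot fluorescence with signal-to-noise ratio from the scanned slide images.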 The following applies: higher = more signal.
Test [3] can be described thus: PSAC antagonists in infected red cells, primary screen, cell-based, P. falciparum Indochina, OD700, 1 h (AID 1154). The following applies: P. falciparum Indochina infected RBC osmotic lysis, higher = more signal, called active from +8 up or from −8 down.
Test [4] is described as follows: PSAC antagonists in infected red cells, primary screen, cell-based, P. falciparum Indochina, OD700, 2 h (AID 1155).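 Note: lysis reports solute entry through the parasite surface anion channel PSAC; channel blockers reduce lysis of infected cells.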 Conditions: P. falciparum Indochina infected erythrocytes, osmotic lysis OD700; higher = more signal, called active from +8 up or from −8 down.
Test [5] can be described thus: osmotic lysis modulators in infected erythrocytes, primary screen, PSAC antagonist project, cell-based, P. falciparum Indochina, OD700, 3 h (AID 1156). The following applies: higher = more signal, called active from +8 up or from −8 down.
The nature of test [6]: PSAC antagonists in infected red cells, primary screen, cell-based, P. falciparum Indochina, OD700, 18 h (AID 1157). The following applies: P. falciparum Indochina infected erythrocytes, osmotic lysis OD700, 18 h; higher = more signal, called active from +8 up or from −8 down.
Test [7] in a line: modulators of S6 phosphorylation in cells, primary screen, cell-based, A549, cytoblot, luminescence, serum-stimulated (AID 1158).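 Note: serum-stimulated A549 lung adenocarcinoma cells; signal is phosphorylated S6 detected by cytoblot immunostaining with HRP secondary.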 Conditions: A549 phospho-S6 cytoblot, 5 h, higher = more signal.
Test [8] concerns the target NADPH oxidase 2 (Homo sapiens) (UniProt P04839). Description: NOX2-dependent H2O2 signal modulators, primary screen, NOX inhibitor project, cell-based, HEK293-NOX2, PMA-stimulated, Amplex Red fluorescence (AID 1159). Note: test concentration not given here. The following applies: 45 min, higher = more signal, called active from +8 up or from −8 down.
Test [9] has as its target NADPH oxidase 4 (Homo sapiens) (UniProt Q9NPH5). Description: NOX4-dependent H2O2 signal modulators, primary screen, NOX inhibitor project, cell-based, HEK293-NOX4, tetracycline-induced, Amplex Red fluorescence (AID 1160). Conditions: 45 min, higher = more signal, called active from +8 up or from −8 down.
Test [10] has as its target NADPH oxidase 5 (Homo sapiens) (UniProt Q96PH1). As to the kind of experiment: NOX5-dependent H2O2 signal modulators, primary screen, NOX inhibitor project, cell-based, HEK293-NOX5, Amplex Red fluorescence (AID 1161). The following applies: HEK293-NOX5, ionomycin, 45 min, higher = more signal.
A short description of test [11]: A549 cell viability effects, profiling panel, calcein-AM fluorescence, 48 h, basal (AID 1162). Note: test concentration not given here. Conditions: higher = more signal.
Test [12] is described as follows: adipocyte viability effects, profiling panel, cell-based, 3T3-L1 adipocytes, calcein-AM fluorescence, 48 h, basal (AID 1163). Note: test concentration not given here. Conditions: 3T3-L1 adipocytes viability, higher = more signal.
Test [13] can be described thus: HepG2 cell viability effects, profiling panel, calcein-AM fluorescence, 48 h, basal (AID 1164). Note: test concentration not given here. Conditions: higher = more signal.
Test [14] in a line: MM1S cell viability effects, profiling panel, calcein-AM fluorescence, 48 h, basal (AID 1165).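 Note: viability of MM1S multiple myeloma cells under basal unstimulated conditions; test concentration not given here.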 The following applies: higher = more signal.
Test [15] is described as follows: basal RPMI8226 viability, no added stimulus, profiling panel, cell-based, calcein-AM fluorescence, 48 h, PK04 Diversity Set (AID 1166).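 Note: cells grown under basal conditions without added stimulus; test concentration not given here.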 The following applies: RPMI8226 myeloma viability, higher = more signal.
Test [16] can be described thus: basal HepG2 mitochondrial membrane potential changes, profiling panel, cell-based, JC-1 fluorescence, 24 h, 100 nL compound (AID 1167). Note: test concentration not given here. Conditions: higher = more signal.
Test [17] in a line: basal 3T3-L1 adipocyte mitochondrial potential changes, profiling panel, cell-based, JC-1 fluorescence, 3T3-L1 adipocytes, 24 h, 100 nL compound (AID 1168). Note: test concentration not given here. The following applies: JC-1 mitochondrial fluorescence, higher = more signal, called active from +8 up or from −8 down.
Test [18] in a line: basal RPMI8226 mitochondrial membrane potential changes, profiling panel, cell-based, JC-1 fluorescence, 24 h, 100 nL compound (AID 1169). Note: test concentration not given here. The following applies: RPMI8226 myeloma, JC-1 mitochondrial potential fluorescence, higher = more signal.
Test [19] can be described thus: basal MM1S mitochondrial membrane potential changes, profiling panel, cell-based, JC-1 fluorescence, 24 h, 100 nL compound (AID 1170). Note: test concentration not given here. Conditions: higher = more signal.
The nature of test [20]: A549 lung cancer cell viability effects, profiling panel, resazurin fluorescence, 24 h, PK04 Diversity Set (AID 1171). Note: test concentration not given here. Conditions: higher = more signal, called active from +8 up or from −8 down. On the technique in general: Resazurin is reduced to fluorescent resorufin, in cell work by metabolically active cells.

The source made the active and inactive calls.

NADPH oxidase 5 (Homo sapiens), sequence (Q96PH1 whole entry, looked up): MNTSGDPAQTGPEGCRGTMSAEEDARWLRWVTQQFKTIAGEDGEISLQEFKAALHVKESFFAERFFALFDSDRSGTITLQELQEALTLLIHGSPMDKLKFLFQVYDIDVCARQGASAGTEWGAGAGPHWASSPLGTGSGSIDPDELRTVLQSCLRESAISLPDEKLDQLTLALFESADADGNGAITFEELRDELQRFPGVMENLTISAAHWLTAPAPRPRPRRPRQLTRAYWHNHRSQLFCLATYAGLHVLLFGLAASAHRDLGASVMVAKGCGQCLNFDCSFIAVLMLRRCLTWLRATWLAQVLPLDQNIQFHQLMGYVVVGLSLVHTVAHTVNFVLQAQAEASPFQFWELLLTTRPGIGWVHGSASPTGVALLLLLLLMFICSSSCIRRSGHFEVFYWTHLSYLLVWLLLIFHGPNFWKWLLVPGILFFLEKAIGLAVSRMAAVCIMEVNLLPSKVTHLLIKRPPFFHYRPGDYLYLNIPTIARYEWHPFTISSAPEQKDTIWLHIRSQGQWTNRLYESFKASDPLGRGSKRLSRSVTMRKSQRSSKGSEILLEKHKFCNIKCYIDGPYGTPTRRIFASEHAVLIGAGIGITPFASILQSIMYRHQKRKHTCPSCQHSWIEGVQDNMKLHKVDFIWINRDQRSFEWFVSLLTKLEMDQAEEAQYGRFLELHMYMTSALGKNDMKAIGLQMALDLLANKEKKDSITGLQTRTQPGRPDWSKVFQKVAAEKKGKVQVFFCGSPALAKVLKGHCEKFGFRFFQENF
NADPH oxidase 4 (Homo sapiens), sequence (Q9NPH5 whole entry, looked up): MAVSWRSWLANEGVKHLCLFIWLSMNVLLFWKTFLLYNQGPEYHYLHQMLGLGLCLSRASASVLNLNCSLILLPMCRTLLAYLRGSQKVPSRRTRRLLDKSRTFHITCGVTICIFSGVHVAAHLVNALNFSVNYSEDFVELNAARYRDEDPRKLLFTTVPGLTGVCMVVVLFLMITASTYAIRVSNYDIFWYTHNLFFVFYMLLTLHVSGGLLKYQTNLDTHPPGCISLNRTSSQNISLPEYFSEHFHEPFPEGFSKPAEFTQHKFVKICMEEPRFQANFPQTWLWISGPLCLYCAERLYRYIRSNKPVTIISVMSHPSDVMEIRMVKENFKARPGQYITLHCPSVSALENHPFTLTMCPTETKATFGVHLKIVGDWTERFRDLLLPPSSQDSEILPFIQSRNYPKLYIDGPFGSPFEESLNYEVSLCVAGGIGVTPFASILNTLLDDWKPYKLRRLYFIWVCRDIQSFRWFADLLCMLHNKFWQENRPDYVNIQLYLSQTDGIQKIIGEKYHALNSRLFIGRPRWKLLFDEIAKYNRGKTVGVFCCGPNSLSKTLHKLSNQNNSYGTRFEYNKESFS
NADPH oxidase 2 (Homo sapiens), sequence (P04839 whole entry, looked up): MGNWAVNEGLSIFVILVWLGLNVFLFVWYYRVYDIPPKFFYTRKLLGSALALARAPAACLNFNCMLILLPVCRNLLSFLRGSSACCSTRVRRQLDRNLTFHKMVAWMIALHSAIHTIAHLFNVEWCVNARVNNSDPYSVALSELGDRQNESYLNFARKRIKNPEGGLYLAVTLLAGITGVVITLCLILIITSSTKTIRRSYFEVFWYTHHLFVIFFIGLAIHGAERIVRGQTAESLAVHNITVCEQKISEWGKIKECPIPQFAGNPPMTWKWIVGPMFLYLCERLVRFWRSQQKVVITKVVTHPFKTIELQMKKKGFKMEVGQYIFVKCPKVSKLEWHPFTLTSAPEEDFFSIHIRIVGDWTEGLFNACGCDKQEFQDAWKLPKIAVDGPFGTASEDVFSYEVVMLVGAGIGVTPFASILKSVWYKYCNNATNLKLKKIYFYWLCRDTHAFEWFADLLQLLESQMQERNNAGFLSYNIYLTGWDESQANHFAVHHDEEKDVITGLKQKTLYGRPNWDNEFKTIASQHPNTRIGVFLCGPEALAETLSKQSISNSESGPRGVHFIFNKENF

In the case of `Cc1ccc(S[C@]2(C(=O)NCC(F)(F)F)CC(=O)N(Cc3ccccc3C(F)(F)F)[C@@H]2c2ccc(CO)cc2)cc1`, the z-score was -0.262 (inactive) in test [1]; 1.4 (inactive) in [3]; -0.107 (inactive) in test [4]; -0.142 (inactive) in [5]; 0.135 (inactive) in [6]; -0.0621 in [7]. Besides, the z-score was -2.02 (inactive) in test [8]; 0.426 (inactive) in test [9]; -0.0735 in test [10]; -0.859 in test [11]; 0.0909 in test [12]; -0.768 in [13]. Further, the z-score in test [14] is -1.04; in test [15], 0.0646; in [16], -0.523; in test [17] it was 0.0107 (inactive); in [18], 0.0145; in [19], -0.594. In addition, the z-score in [20] is 0.413 (inactive). The compound further showed a composite z-score in test [2] of 0.007.
Regarding `O=C1O[C@@H](c2ccccc2)[C@@H](c2ccccc2)N2[C@@H](c3ccc(OCCO)cc3)[C@]3(C(=O)Nc4ccc(C#CC5(O)CCCCCC5)cc43)[C@@H](C(=O)Nc3nc4ccccc4s3)[C@H]12`, the z-score in test [1] is 0.219 (inactive); in [3], 2.63 (inactive); in test [4], 1.76 (inactive); in test [5] it was 0.626 (inactive); in [6] it was 1.96 (inactive); in test [7], 0.693. The z-score in test [8] was 1.2 (inactive); in test [9] it was -1.33 (inactive); in test [10], 0.52; in [11], 0.324; in test [12], 1.33; in test [13], 0.667. Further, the z-score in [14] was -1.64; in test [15] it was -1.79; in [16], -3.13; in test [17], -0.456 (inactive); in test [18], -0.805; in test [19], -0.344. Further, in [20], the z-score was 0.524 (inactive). Also, the composite z-score in test [2] is -0.0061.
For `COCCCNC(=O)[C@@]1(CCS(=O)(=O)c2ccccc2)COC(c2ccc(OCCCO)cc2)=N1`, the z-score in test [1] is 1.08 (inactive); in [3], 29.2 (active); in test [4], 24.6 (active); in test [5] it was 0.764 (inactive); in test [6], 4.31 (inactive); in test [7], -0.131. In addition, the z-score was -0.556 (inactive) in test [8]; 0.25 (inactive) in test [9]; 0.0637 in test [10]; -0.222 in test [11]; 1.11 in test [12]; -0.771 in test [13]. Also, the z-score in [14] is -0.181; in [15], -0.49; in test [16], -0.903; in test [17], -0.736 (inactive); in [18], -0.249; in test [19], -0.0725. Moreover, the z-score in test [20] is -0.468 (inactive). The same compound displayed a composite z-score in test [2] of 0.87.
Consider `C=C(C)[C@@H]1CC=C(C(O)C2C=CC3C(=O)N(C)C(=O)C3N2Nc2ccc([N+](=O)[O-])cc2[N+](=O)[O-])CC1` (stereo not given in full), for which the z-score was -1.03 (inactive) in test [1]; 22.8 (active) in test [3]; 6.33 (inactive) in test [4]; 0.0383 (inactive) in test [5]; 1.46 (inactive) in test [6]; -1.42 in test [7]. The z-score in test [8] is -0.188 (inactive); in test [9] it was 0.811 (inactive); in [10], 2.85; in test [11], -0.34; in test [12], -0.924; in test [13], -0.303. The z-score in test [14] is -0.731; in test [15], -2.48; in test [16] it was -0.286; in test [17] it was -1.71 (inactive); in test [18] it was 0.553; in test [19], -0.755. For the same compound, in test [20], the z-score was -0.375 (inactive). The composite z-score in test [2] turned out to be 0.807.
In the case of `NCCCCCCNC(=O)[C@@H]1C[C@@H]2C(=O)N3CCC[C@H]3C(=O)N2[C@@H]1c1cccc(OCCO)c1`, the z-score in test [1] is 1.82 (inactive); in test [3], 4.29 (inactive); in [4] it was -0.643 (inactive); in test [5], 1.53 (inactive); in test [6] it was -1.8 (inactive); in [7], -0.0015. Further, the z-score is 1.62 (inactive) in test [8]; 1.42 (inactive) in [9]; 0.99 in test [10]; 0.108 in test [11]; 1.18 in [12]; -0.12 in test [13]. Moreover, the z-score in [14] was 0.597; in [15] it was 0.313; in test [16], 0.127; in test [17] it was 0.391 (inactive); in [18], -0.675; in test [19], 0.468. Further, in [20], the z-score is 0.999 (inactive). In test [2], the composite z-score turned out to be 0.012.
With `CC1CC/C=C\[C@H]2OC34C=CCN(CCN5CCOCC5)C(=O)[C@H]3N(CCCO)C(=O)[C@@H]4C2C(=O)O1` (stereo not given in full), the z-score in test [1] is -0.576 (inactive); in [3], 0.811 (inactive); in test [4], 0.354 (inactive); in [5] it was -0.513 (inactive); in [6], 0.136 (inactive); in test [7], 1.38. Besides, the z-score in test [8] is 0.638 (inactive); in [9], -1.71 (inactive); in test [10] it was 0.947; in test [11] it was -0.451; in [12] it was 0.483; in test [13], -0.723. The z-score was 1.22 in test [14]; 0.42 in test [15]; -0.734 in [16]; -0.711 (inactive) in test [17]; 0.741 in [18]; 0.649 in [19]. Moreover, the z-score in [20] was -0.467 (inactive). In addition, the composite z-score in test [2] is -0.0518.
As for `C=C(COC)/C(=C/C[C@@H](OC(C)=O)c1ccccc1OCCO)c1cnc2ccccc2c1`, the z-score in test [1] was -0.146 (inactive); in test [3] it was 28.1 (active); in test [4] it was 14.2 (active); in test [5] it was 1.56 (inactive); in [6], 1.71 (inactive); in [7], 0.413. For the same compound, the z-score is -1.22 (inactive) in [8]; -1.04 (inactive) in test [9]; -0.792 in test [10]; 0.106 in [11]; 1.5 in test [12]; -0.268 in test [13]. The z-score in test [14] is -2.48; in test [15], -1.14; in test [16], 0.23; in test [17], -0.433 (inactive); in test [18], 0.328; in test [19], 1.4. The z-score in test [20] was -1.69 (inactive). Moreover, in test [2], the composite z-score came to 0.267.
With `O=C(NCC(O)CO)[C@@]1(CCS(=O)(=O)c2ccccc2)N=C(c2ccc(OCCCO)cc2)O[C@H]1c1ccccc1` (stereo not given in full), the z-score was -0.295 (inactive) in [1]; 25.6 (active) in test [3]; 19.1 (active) in test [4]; 2.38 (inactive) in test [5]; 1.39 (inactive) in test [6]; 1.07 in [7]. Moreover, the z-score was -0.356 (inactive) in test [8]; 1.47 (inactive) in test [9]; 1.33 in [10]; 0.433 in test [11]; 0.719 in test [12]; -0.4 in test [13]. Further, the z-score is -1 in [14]; -2.47 in [15]; 0.956 in test [16]; -0.874 (inactive) in test [17]; -0.694 in test [18]; -0.745 in [19]. Further, the z-score in test [20] was -0.0521 (inactive). For the same compound, the composite z-score in test [2] stood at 0.419.
Consider `COC(=O)[C@]1(Cc2ccccc2)N=C(c2ccc(OCCCO)cc2)O[C@@H]1c1ccccc1CN=[N+]=[N-]`, for which the z-score in test [1] is -1.03 (inactive); in test [3], 27.2 (active); in test [4], 24.7 (active); in [5], 0.765 (inactive); in test [6], 4.7 (inactive); in test [7] it was 0.614. Further, the z-score in test [8] was -4.51 (inactive); in test [9] it was -1.36 (inactive); in [10], -2.36; in test [11], -3.63; in test [12] it was 0.748; in test [13], -5.37. Further, the z-score was -3.55 in [14]; -3.97 in [15]; -2.4 in [16]; -0.876 (inactive) in test [17]; -1.12 in test [18]; -1.34 in [19]. Further, the z-score in [20] is -4.59 (inactive). Further, the composite z-score in [2] was 0.25.

These data come from PubChem BioAssay.
